Source: the supplement of paper PMC11732987, “Enantioselective OTUD7B fragment discovery through chemoproteomics screening and high-throughput optimisation” (Communications Chemistry, 2025)

Experiments:
Experiment in all cases: log2 ratio of Biotin-Ahx-Ub-VS probe labelling (fragment/DMSO); higher = less target engagement (more negative = stronger competition), active = hit call of the paper (q ≤ 0.05, log2 ratio ≤ -1)
Conditions in all cases: compound concentration: 200 uM; treatment time: 3 h
USP34 = USP34 (UniProt Q70CQ2)
USP34, sequence (Q70CQ2 whole entry, the tested form may be a part): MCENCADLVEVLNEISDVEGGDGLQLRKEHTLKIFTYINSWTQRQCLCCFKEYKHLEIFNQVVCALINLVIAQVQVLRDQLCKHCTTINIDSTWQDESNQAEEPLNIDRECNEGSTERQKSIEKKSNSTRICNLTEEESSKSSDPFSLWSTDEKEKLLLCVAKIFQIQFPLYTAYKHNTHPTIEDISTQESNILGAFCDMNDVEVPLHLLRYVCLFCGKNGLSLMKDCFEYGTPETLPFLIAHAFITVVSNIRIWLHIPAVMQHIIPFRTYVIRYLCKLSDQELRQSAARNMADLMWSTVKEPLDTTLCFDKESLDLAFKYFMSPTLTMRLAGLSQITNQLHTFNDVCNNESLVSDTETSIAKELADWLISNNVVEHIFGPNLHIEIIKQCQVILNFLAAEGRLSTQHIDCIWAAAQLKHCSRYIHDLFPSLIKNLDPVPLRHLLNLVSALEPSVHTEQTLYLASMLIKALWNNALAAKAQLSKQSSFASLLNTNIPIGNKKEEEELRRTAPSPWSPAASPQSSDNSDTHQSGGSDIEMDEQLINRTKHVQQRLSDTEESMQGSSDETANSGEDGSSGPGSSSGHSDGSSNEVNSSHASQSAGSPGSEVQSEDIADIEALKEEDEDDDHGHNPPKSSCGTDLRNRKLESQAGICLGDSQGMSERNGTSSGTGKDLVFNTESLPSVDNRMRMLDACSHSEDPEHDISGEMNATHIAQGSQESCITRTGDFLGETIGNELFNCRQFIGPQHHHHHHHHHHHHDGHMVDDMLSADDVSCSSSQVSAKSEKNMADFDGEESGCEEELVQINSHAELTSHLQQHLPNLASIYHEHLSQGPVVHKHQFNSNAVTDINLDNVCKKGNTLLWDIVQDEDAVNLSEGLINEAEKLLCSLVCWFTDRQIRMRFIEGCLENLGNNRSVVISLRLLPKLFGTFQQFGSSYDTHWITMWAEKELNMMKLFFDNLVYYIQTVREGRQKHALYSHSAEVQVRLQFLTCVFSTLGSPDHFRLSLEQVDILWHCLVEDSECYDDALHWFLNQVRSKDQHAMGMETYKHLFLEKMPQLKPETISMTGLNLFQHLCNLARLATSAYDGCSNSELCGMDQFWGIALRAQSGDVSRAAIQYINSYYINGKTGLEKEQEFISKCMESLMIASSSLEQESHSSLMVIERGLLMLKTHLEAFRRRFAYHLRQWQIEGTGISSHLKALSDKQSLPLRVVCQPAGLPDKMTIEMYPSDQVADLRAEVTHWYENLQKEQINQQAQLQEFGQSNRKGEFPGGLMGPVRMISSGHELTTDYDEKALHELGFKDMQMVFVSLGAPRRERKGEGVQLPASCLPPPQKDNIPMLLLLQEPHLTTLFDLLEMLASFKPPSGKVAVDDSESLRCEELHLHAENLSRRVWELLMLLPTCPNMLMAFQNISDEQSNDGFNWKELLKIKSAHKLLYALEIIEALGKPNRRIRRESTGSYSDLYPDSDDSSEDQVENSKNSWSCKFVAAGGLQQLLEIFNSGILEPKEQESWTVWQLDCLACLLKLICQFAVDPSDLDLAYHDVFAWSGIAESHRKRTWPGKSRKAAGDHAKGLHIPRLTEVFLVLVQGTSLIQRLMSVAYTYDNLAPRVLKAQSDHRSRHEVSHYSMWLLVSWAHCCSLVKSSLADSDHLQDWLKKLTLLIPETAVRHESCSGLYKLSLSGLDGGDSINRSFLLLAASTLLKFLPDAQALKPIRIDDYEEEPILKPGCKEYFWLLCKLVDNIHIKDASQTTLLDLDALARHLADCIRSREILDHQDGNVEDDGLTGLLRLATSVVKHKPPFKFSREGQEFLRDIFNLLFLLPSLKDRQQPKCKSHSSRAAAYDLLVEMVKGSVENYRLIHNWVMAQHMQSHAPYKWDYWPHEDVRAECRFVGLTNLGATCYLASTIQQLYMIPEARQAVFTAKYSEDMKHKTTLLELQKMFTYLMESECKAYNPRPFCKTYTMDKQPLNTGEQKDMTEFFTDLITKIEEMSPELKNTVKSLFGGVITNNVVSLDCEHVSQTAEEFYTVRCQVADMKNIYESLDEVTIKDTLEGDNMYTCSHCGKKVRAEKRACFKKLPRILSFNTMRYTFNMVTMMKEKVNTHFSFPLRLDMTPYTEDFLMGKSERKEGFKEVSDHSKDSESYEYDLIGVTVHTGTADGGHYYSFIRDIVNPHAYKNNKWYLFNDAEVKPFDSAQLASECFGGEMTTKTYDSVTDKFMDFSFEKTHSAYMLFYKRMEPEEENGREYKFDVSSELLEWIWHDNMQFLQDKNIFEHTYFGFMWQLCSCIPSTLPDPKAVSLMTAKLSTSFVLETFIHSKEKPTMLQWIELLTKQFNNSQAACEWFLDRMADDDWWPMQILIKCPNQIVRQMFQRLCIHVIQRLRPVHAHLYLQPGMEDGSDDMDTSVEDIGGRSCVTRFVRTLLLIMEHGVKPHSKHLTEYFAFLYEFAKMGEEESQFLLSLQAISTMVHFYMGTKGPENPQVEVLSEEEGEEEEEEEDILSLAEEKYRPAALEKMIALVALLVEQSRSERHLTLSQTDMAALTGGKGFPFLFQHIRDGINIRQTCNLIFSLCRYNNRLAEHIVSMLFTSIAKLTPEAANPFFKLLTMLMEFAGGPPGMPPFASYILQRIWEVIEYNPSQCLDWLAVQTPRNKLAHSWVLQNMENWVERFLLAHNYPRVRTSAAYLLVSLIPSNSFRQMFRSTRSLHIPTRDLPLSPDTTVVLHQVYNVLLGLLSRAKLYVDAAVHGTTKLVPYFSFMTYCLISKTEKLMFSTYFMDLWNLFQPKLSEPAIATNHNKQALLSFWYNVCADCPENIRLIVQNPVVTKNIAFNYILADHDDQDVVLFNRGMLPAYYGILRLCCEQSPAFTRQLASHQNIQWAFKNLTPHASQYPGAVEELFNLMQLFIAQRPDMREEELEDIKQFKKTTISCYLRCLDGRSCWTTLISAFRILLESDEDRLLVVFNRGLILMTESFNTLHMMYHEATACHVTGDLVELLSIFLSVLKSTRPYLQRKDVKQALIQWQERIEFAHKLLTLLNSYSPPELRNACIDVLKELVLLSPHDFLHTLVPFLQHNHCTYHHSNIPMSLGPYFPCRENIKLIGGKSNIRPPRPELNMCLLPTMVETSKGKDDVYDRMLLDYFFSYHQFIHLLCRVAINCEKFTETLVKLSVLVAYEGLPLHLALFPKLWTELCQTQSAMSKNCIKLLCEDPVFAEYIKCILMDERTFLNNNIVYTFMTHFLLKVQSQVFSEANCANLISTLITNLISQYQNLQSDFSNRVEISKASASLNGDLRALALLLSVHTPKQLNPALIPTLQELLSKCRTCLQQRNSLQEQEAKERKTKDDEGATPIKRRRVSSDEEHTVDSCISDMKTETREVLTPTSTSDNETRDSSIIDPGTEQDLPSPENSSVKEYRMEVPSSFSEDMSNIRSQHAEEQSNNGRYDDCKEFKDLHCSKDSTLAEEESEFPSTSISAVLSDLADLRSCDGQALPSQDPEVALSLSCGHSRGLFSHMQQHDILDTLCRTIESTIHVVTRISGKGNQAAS
Outline: (§1)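 Labelled DUBs from HEK293T lysate were NeutrAvidin-enriched, digested with LysC and trypsin, and run by diaPASEF LC-MS/MS. Before that, each 495 µg sample in Tris/CHAPS/IGEPAL buffer with protease inhibitors was treated in triplicate with fragment at 200 µM or vehicle for 3 h, then with Biotin-Ahx-Ub-VS at 0.5 µM final for 1 h. Values are average log2 ratios of fragment over vehicle by unpaired t-test, based on global-median-normalised Spectronaut label-free quantities from proteins with ≥2 unique peptides.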

USP36 = target: T1, USP36 (UniProt Q9P275)
T1 sequence (whole entry): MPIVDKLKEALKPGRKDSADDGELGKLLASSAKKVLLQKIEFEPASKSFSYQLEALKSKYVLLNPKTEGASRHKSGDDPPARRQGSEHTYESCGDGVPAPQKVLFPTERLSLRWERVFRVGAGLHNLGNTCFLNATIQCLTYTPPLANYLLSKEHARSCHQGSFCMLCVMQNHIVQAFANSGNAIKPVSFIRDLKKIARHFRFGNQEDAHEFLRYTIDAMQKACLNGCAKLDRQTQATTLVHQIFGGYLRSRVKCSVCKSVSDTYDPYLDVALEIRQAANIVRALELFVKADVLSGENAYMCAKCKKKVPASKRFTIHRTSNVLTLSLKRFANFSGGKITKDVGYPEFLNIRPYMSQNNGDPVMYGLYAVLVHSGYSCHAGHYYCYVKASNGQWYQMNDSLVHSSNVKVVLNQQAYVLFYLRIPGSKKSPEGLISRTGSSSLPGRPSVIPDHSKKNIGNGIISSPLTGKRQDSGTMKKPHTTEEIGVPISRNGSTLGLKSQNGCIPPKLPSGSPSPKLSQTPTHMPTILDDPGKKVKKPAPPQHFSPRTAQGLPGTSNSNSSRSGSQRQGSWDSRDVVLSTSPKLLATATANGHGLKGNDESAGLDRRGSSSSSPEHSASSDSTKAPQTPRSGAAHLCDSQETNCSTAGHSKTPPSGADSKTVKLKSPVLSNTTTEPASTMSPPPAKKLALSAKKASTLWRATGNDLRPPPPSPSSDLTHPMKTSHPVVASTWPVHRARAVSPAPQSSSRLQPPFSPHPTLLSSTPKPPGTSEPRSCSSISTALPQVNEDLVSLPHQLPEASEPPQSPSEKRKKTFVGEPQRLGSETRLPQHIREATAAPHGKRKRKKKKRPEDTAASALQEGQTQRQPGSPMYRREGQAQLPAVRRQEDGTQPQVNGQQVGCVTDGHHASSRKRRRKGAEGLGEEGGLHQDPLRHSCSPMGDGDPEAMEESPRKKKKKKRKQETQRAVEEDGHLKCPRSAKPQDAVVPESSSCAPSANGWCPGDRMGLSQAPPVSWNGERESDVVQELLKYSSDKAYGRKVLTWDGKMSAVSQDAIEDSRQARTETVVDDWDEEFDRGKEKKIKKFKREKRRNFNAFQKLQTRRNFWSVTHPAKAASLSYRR
Outline: as §1

USP38 = target: T2, USP38 (UniProt Q8NB14)
T2 sequence (whole entry): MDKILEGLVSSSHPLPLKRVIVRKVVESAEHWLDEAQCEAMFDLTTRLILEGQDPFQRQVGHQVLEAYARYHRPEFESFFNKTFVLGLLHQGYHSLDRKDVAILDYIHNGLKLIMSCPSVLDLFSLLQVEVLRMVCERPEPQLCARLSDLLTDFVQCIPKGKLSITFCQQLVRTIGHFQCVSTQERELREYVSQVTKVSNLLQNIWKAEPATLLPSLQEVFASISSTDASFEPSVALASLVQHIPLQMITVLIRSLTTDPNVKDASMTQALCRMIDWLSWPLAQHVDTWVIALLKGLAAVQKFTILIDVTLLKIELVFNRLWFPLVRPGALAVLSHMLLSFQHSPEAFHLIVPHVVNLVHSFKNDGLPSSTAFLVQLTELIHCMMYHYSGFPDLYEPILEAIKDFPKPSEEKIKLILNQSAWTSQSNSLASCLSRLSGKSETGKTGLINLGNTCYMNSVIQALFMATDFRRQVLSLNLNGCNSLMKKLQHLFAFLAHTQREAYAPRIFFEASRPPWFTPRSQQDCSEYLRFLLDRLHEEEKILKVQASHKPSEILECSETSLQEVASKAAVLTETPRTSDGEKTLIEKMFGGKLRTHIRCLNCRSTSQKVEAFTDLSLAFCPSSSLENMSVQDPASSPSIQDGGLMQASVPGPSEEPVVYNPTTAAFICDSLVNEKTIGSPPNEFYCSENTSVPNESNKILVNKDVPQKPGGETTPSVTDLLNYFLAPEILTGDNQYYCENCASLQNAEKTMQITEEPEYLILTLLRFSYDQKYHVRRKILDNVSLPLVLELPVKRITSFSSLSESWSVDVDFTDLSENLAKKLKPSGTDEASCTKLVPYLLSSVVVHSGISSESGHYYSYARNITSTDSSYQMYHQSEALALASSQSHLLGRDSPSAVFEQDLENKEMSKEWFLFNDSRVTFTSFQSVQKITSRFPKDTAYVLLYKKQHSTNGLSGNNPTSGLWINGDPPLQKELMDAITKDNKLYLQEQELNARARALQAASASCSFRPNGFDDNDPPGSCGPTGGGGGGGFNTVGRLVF
Outline: as §1

USP39 = target: T3, USP39 (UniProt Q53GS9)
T3 sequence (whole entry): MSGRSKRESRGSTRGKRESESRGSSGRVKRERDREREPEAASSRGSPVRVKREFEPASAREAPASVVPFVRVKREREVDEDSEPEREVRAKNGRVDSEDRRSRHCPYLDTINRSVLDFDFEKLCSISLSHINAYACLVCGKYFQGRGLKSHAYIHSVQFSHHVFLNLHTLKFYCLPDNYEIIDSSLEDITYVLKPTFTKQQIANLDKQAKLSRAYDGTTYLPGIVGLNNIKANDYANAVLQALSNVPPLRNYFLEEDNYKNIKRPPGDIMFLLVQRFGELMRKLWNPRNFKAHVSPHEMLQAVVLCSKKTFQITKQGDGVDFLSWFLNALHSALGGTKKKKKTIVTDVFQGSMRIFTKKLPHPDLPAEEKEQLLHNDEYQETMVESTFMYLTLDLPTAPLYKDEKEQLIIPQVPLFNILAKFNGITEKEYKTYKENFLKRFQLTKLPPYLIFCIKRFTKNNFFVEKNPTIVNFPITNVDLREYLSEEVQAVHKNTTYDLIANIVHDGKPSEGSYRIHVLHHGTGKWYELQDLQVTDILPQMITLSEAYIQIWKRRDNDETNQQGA
Outline: as §1

USP4 = target: T4, USP4 (UniProt Q13107)
T4 sequence (whole entry): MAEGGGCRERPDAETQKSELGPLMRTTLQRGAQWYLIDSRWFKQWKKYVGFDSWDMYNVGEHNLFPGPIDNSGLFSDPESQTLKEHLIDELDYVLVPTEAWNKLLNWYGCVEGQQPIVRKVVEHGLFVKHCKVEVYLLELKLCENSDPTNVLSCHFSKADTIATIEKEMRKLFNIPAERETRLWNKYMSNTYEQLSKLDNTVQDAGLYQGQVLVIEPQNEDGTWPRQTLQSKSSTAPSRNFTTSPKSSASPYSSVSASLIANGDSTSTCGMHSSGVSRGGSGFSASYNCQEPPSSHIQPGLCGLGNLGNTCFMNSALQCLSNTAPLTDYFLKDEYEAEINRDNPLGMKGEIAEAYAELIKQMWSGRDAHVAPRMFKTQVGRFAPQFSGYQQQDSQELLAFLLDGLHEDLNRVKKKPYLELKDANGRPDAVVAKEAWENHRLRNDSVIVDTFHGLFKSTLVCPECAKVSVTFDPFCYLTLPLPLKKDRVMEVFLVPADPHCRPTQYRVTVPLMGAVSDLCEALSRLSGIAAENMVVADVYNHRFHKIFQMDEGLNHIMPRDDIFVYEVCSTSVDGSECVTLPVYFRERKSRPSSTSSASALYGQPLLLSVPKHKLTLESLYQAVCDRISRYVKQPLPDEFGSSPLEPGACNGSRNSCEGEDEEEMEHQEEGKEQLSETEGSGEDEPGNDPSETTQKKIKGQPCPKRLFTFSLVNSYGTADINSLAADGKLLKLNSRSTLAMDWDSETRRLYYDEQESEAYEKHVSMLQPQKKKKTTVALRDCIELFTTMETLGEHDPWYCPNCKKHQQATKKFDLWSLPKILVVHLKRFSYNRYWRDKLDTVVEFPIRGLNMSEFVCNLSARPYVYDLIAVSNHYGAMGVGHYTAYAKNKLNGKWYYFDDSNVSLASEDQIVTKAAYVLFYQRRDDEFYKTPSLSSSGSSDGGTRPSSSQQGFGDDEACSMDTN
Outline: as §1

Measured: log2 ratio of Biotin-Ahx-Ub-VS probe labelling

Cc1ncc2c(n1)CCN(C(=O)CCl)C2
inactive: USP34 -0.14 | USP36 -0.0392 | USP38 -0.067 | USP39 0.0209 | USP4 -0.35
